Screens from PubChem BioAssay.
A selection: hits, their analogues and other compounds. The true share with any hit is near 3.5%.
M1 ag = human M1 muscarinic receptor agonists, primary screen, Fluo-8 calcium fluorescence, CHO-K1 cells, HTS; Muscarinic acetylcholine receptor M1 (Homo sapiens), P11229; CHO-K1 hM1, agonist mode; 0% DMSO, 100% acetylcholine EC100; activation, % at 3 µM; 0.33% of 360,000 active; AID 588814, 2011;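 active = activation above the run's mean compound activation plus 3 SD, cut at about 16% in these data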;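 note: peak over basal fluorescence ratio within a 140 s kinetic read after compound addition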
Target sequence (P11229 whole entry, looked up): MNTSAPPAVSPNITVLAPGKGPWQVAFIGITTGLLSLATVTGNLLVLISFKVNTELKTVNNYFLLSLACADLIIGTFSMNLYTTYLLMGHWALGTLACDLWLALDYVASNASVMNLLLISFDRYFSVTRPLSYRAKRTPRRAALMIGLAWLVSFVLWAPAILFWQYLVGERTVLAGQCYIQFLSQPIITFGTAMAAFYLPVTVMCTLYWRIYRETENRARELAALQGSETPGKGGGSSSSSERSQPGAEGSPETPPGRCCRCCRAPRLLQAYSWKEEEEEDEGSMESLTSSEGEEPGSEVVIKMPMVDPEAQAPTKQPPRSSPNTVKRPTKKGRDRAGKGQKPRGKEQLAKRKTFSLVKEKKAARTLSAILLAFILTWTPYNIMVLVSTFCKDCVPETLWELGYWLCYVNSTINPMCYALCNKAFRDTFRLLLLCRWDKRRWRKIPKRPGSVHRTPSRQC
Myeloid diff MLP = induction of myeloid progenitor differentiation, primary screen, cell-based, flow cytometry, MLPCN library; ER-HoxA9 myeloid progenitors, lysozyme-GFP differentiation; calls only at 10 µM; 1% of 360,000 active; AID 624256, 2012;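 active = normalized GFP-positive differentiation at or above the plate's own cutoff, the solvent-only control mean plus 3 SD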;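 note: cells exposed to compound for four days before flow analysis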
CHRM1 PAM = human M1 muscarinic receptor positive allosteric modulators, primary screen, CHO-K1 cells, Fluo-8 calcium fluorescence, 1536-well. Muscarinic acetylcholine receptor M1 (Homo sapiens), P11229. CHO-K1 hM1, ACh EC20; 0% = ACh EC20, 100% = maximal ACh. activation, % at 3 µM. 0.088% of 360,000 active. AID 588819, 2011; in the data active = activation above about 19%, passing the limit was not always enough
M1 antag = human M1 muscarinic receptor antagonists, primary screen, CHO-K1 cells, Fluo-8 calcium fluorescence, 1536-well; Muscarinic acetylcholine receptor M1 (Homo sapiens), P11229; CHO-K1 hM1, ACh EC80 antagonist; inhibition, % at 3 µM; 1.3% of 360,000 active; AID 588852, 2011;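 active = percent inhibition above its own plate's cutoff, namely the mean of that plate's compound wells plus 3 SD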;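 note: peak over basal fluorescence ratio during 140 s after agonist addition; 0% = ACh EC80 plus DMSO and 100% = DMSO alone without agonist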
SKN-1 inh = suppressors of acrylamide-induced Pgst-4::GFP reporter in worms, primary screen, SKN-1 inhibitor project, whole organism, uHTS, GFP/RFP fluorescence ratio, strain VP596; C. elegans VP596 Pgst-4::GFP/RFP ratio, 24 h; 0.49% of 360,000 active; inhibition, % at 21.8 µM;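 active = interference check ratio from 0.5 to 1.5 plus GFP to RFP signal ratio inhibition reaching or exceeding a fixed threshold, cut at about 30% in these data, passing the limit was not always enough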
ATG4B inhibitor = ATG4B protease inhibitors, primary screen, biochemical, fluorescence, uHTS. Cysteine protease ATG4B (Homo sapiens), Q9Y4P1. AID 504462, 2011. ATG4B cleavage of LC3-PLA2, NBD-HPC fluorescence, 1 h. inhibition, % at 8.33 µM. 0.51% of 340,000 active; in the data active = inhibition above about 40%
Active calls of the source: *; i = inactive; . = no result shown; + = active, no number.

SMILES | M1 ag | Myeloid diff MLP | CHRM1 PAM | M1 antag | SKN-1 inh | ATG4B inhibitor
Cc1c2cnn(CC(=O)NCCN3CCOCC3)c(=O)c2c(C)n1Cc1ccccc1 | -4 | i | -14 | 32* | 6 | -10
N#Cc1ccc(CCc2ccccc2)[nH]c1=O | 0 | i | 6 | -8 | -1 | -1
Cc1noc(C)c1CCC(=O)NC1CCCN(Cc2ccc(Cl)cc2)C1 (stereo not drawn) | -8 | i | -16 | 36* | -7 | 0
Cc1cc(S(=O)(=O)N2CCCOC2CNC(=O)C(=O)NCCc2ccco2)ccc1F (stereo not drawn) | -3 | i | -1 | -8 | -18 | -3
O=C(c1ccc(OC2CCN(CCc3ccccc3)CC2)cc1)N1CCCC(O)C1 (stereo not drawn) | -11 | i | 0 | -9 | 5 | 0
O=C(/C=C/Nc1ccc(F)cc1F)c1ccc(Br)cc1 | 1 | i | 15 | -14 | 8 | -10
O=C(Nc1ccc2nc(-c3cccs3)c(-c3cccs3)nc2c1)N1CCOCC1 | -4 | i | -21 | 78* | 7 | -12
CCOc1ccc(NC2=C(Cl)C(=O)N(Cc3ccccc3)C2=O)cc1 | -6 | i | -9 | 14 | 6 | -6
O=C(COC(=O)c1ccc(S(=O)(=O)N2CCOCC2)cc1)Nc1nc(-c2ccccc2)cs1 | -2 | i | 7 | -6 | 5 | -16
CCN(CC)CCNC(=O)C12CC3CC(C)(CC(C)(C3)C1)C2 | -12 | i | -25 | 40* | 6 | -5
CCCCC(=O)Nc1ccc2c(c1)nc(CCN1CCN(c3ccccn3)CC1)n2C | -9 | i | -29 | 74* | -5 | -5
OC(c1cccs1)(c1cccs1)C1C[N+]2(CF)CCC1CC2 (stereo not drawn) | -8 | i | -22 | 83* | 0 | -10
O=C(COC(=O)c1cccc(OC(F)F)c1)NC1CCCC1 | -3 | i | 2 | 4 | 10 | 2
Cc1cc(C)c(-c2csc(NC(=O)c3cc([N+](=O)[O-])ccc3N3CCOCC3)n2)c(C)c1 | -10 | i | -30 | 59* | 9 | -7
CCN(CC(=O)NCCc1ccc(F)cc1)Cc1nc2ccccc2c(=O)[nH]1 | -1 | i | 6 | -18 | -4 | -7
COc1ccc(OC)c(N/C(=N/C(=S)Nc2ccccc2)Nc2nc(C)cc(C)n2)c1 | -4 | + | 1 | 2 | -9 | 1
C=CC[C@H](CC(=O)NCCO)C(=O)NCCOC(=O)[C@@H](CC=C)CC(=O)OC(C)(C)C | 3 | i | 3 | 2 | 7 | 3
Cc1cc(C)c(S(=O)(=O)c2ccc(C(C)(C)C)cc2)c(Cl)n1 | -5 | i | -8 | 12 | -1 | -6
Cc1ccc(NC(=O)CSc2nn(-c3ccccc3)c(=S)s2)cc1S(=O)(=O)N(C)C | -1 | i | -12 | 25* | -14 | -17
COc1ccc(OCC(=O)Nc2ccc(N3CCN(C(=O)c4ccccc4)CC3)c(Cl)c2)cc1 | 6 | i | -14 | 36* | 4 | -1
O=C(Cn1cc(C(=S)N2CCOCC2)c2ccccc21)N1CCOCC1 | -2 | i | 9 | -27 | -11 | -2
Cc1nnc(SCCn2c(N3CCC(C)CC3)nc3c2c(=O)[nH]c(=O)n3C)s1 | -5 | + | 6 | -6 | -5 | 16
O=C(c1cc(-c2cccs2)nc2ccccc12)N1CCN(c2ccccc2O)CC1 | -1 | i | -7 | 32* | -3 | -9
COc1ccccc1-n1cc([C@@H]2C[C@H]3CN(c4ccccc4)C(=O)[C@]34CCCN24)cn1 | -10 | . | -24 | 21 | 40* | 2
CCCCN(C(=O)c1cccs1)C1CCS(=O)(=O)C1 (stereo not drawn) | 2 | i | 7 | -8 | -10 | 3
COc1c(F)c(F)c(C(=O)Nc2ccc(N3CCN(Cc4ccccc4)CC3)cc2)c(F)c1F | -9 | i | -33 | 47* | 8 | 15
CN1CCC(N2CCN(C3CN(Cc4cn(Cc5cccc(C(F)(F)F)c5)nn4)S(=O)(=O)C3)CC2)CC1 (stereo not drawn) | . | i | . | . | -7 | .
